Reference: PubChem BioAssay AID2546 (National Center for Advancing Translational Sciences (NCATS), 2010)
The campaign covered roughly 310,000 compounds. About 11,000 (3.5%) were called active. Not shown: some 8% with an inconclusive outcome. The full list was thinned out, with actives kept by preference. Values without a mark were called inactive. Calls follow the shape of the dose curve; as a rule, active = well fitted inhibition curve with a large enough effect; inconclusive = small, poorly fitted or top-dose-only effect, or effect the other way; inactive = flat fitted curve, though single readings scatter.

Assay: VP16 counterscreen qHTS for inhibitors of ROR gamma transcriptional activity;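 also: Gal4-VP16 expression switched on by copper sulfate through the metallothionein promoter; nearly all actives have a fitted effect of over 50% in size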
Conditions: Drosophila S2 Gal4-VP16 UAS-luciferase, luminescence, 20 h; series mostly up to 53.6 µM; activity, negative = inhibition: at the top concentration
% is scaled to controls: 0 for no effect and ±100 for the full control effect; potency is read from the fitted curve at half-maximal effect.

SMILES | activity, negative = inhibition | Potency
COC(=O)c1ccc(NC(=S)Nc2cccc(C)n2)cc1 |  | 7.08 µM (active)
CC1CN(C(=S)Nc2cccc(F)c2)CC(C)O1 (centres undefined) | -1.44% | 
Cc1cc(C(=O)NNC(=S)Nc2ccccc2C)cs1 | -21.2% | 
Cc1ccc(SC(CC(=O)c2ccc(C(C)(C)C)cc2)C(=O)O)cc1 (centres undefined) |  | 5.01 µM (active)
O=C(Cc1cccs1)Nc1cccc(-c2nc3ccccc3[nH]2)c1 | 15.7% | 
O=C(NNS(=O)(=O)c1ccc(F)cc1)C1CCCCC1 | 8.02% | 
COC(=O)CSc1nccc(-c2cccs2)n1 | -4.83% | 
CN1C/C(=C/c2cccs2)C(=O)/C(=C\c2cccs2)C1 | 0.426% | 
O=S1(=O)CCO[C@H]2Cc3ccccc3[C@H]2N1Cc1ccccc1 | -5.04% | 
CCCOc1ccc(Cc2c(O)nc(SC)[nH]c2=O)cc1C | -7.9% | 
CCNC(=S)N(CCN(CC)CC)Cc1cc2cc3c(cc2[nH]c1=O)OCCO3 | 6.76% | 
COc1ccc(S(=O)(=O)N2CCC(C(=O)NCc3ccco3)CC2)cc1C | -0.855% | 
O=C(CSc1ncn[nH]1)Nc1nc(-c2cccc([N+](=O)[O-])c2)cs1 |  | 17.8 µM (active)
Cc1cccc([C@@H]2[C@@H]3C(=O)N(Cc4ccccc4)C(=O)[C@@H]3[C@]3(C)C(=O)N(c4ccc(Br)cc4)C(=O)N23)c1 | -8.45% | 
O=C1CCN(C(=S)NCCc2ccccc2)CC1 | 2.45% | 
C=C1C(=O)C23C(O)C1CCC2[C@]12COC3(O)C(O)C1C(C)(C)CC[C@H]2O (some centres undefined) |  | 2.51 µM (active)
CCOc1ccc(C(C(=O)NC2CCCC2)N(C(=O)c2snc(C(N)=O)c2N)C2CCCC2)cc1 (centres undefined) | 13.5% | 
CCC(C)(C)NC(=O)CN(C(=O)CCC(=O)Nc1nccs1)c1ccc2c(c1)OCO2 | 13.8% | 
CCCCN=C1N/C(=C\c2ccco2)C(=O)N1c1ccccc1 | 12.7% | 
Cc1nn(Cc2ccccc2)c(Cl)c1C(=O)OC1CCOC1=O (centres undefined) | -5.18% | 
Cc1cc(SCC(=O)c2ccccc2)nc(SCC(=O)c2ccccc2)n1 | -16.5% | 
COc1cccc(CCNC(=O)c2cccc(NC(=O)C3=C(C)OCCS3)c2)c1 | -17.2% | 
C/C(=N/NC(=O)c1ccncc1)c1ccc2c(c1)OCO2 | 8.05% | 
N=c1oc2ccccc2cc1C(=O)N/N=C/c1ccccc1 | -9.15% | 
Cc1ccc(C(=O)c2coc3ccc(O)c(CN(C)C)c23)cc1 | -13.4% | 
O=C1OC2(CCCCC2)CC2=C1C1O[C@](c3ccsc3)(Cc3ccccc31)O2 | -4.71% [at 10 µM] | 
COc1cc(OC)cc(C(=O)NCCSCc2ccc(Cl)cc2)c1 | -7.09% | 

SMILES | activity, negative = inhibition | Potency
CN(CC(=O)NCc1ccc(Cl)cc1)S(=O)(=O)c1cccs1 | 24.2% | 
COc1ccc(CCNC(=O)C2CCCN(S(=O)(=O)c3ccc(OC)cc3)C2)cc1 (centres undefined) | -4.87% | 
O=C(CN1CCN(Cc2ccccc2)CC1)Nc1ccc(F)c(F)c1 | 2.62% | 
Cc1c(C)c2ccc(OCC(=O)N3CCC(C(=O)O)CC3)c(C)c2oc1=O | -14.8% | 
Cc1cccc2c1cnn2C(=O)CCC(=O)NC1CCCCC1 | 3.24% | 
S=c1[nH]nc(-c2cc(-c3ccccc3)n[nH]2)n1/N=C/c1c2ccccc2cc2ccccc12 |  | 6.31 µM (active)
CCN1CCN(C(c2cccnc2)c2cc(Cl)c3cccnc3c2O)CC1 (centres undefined) |  | 5.01 µM (active)
Cc1ccc(-n2nc3c(=O)n(C(C)C(=O)NCc4ccc5c(c4)OCO5)nc(C)c3c2C)cc1 (centres undefined) | -6.13% | 
COc1ccc(NC(=O)C2CCN(S(=O)(=O)c3ccc4[nH]c(=O)oc4c3)CC2)c(OC)c1 | -0.696% | 
CC(C)Oc1ccc(Cc2n[nH]c(=S)n2Cc2ccccc2)cc1Cl | -9.9% | 
CC1CCN(S(=O)(=O)c2ccc3c(ccn3CC(=O)O)c2)CC1 | 0.253% | 
CC(C)Oc1ccc(CCc2n[nH]c(=S)n2Cc2ccccc2)cc1 |  | 15.8 µM (active)
CCSc1ncc(Cl)c(C(=O)Nc2cc(C)ccc2C)n1 | 0.583% | 
COc1ccc(C(=O)NC(=S)Nc2ccccc2N2CCN(S(C)(=O)=O)CC2)cc1OC | 0.0024% | 
COc1ccccc1/C=C/C(=O)NC(=S)N1CCOCC1 |  | 8.91 µM (active)
S=C(NCc1ccc(Cl)cc1)NC12CC3CC(CC(C3)C1)C2 |  | 3.16 µM (active)
O=C(NC(=S)Nc1ccccc1N1CCCCC1)c1ccc(F)cc1 |  | 6.31 µM (active)
OC(COc1ccc(Br)cc1)CN1CCCC1 (centres undefined) | -6.56% | 
Cc1cc(NC(=O)CSc2nc(=O)cc(N)n2-c2ccc(F)cc2)no1 | 8.25% | 
O=C(CN1C(=O)S/C(=C\c2ccccc2Cl)C1=O)NC1C=CS(=O)(=O)C1 (centres undefined) | -15.6% | 
COc1ccc(CNc2cc(C)cc(C)c2)cc1OC | 4.88% | 
CCOC(=O)c1ccc(NC(=O)Cn2nnc(-c3ccc(C)cc3)n2)cc1 | 3.09% | 
CCOc1ccc2[nH]c(C(=O)N/N=C/c3cccc(OC)c3OC)cc2c1 | 4.44% | 
Cc1ccccc1CCNC(=O)C1CCC(=O)N(Cc2ccc(Cl)cc2)C1 (centres undefined) | -3.56% | 
C=CC(=O)c1ccc2ccccc2c1 |  | 0.708 µM (active)
COc1ccc(N2C(=O)CNC2=S)cc1 | -1.96% | 
COc1ccc(CN2C(=O)C(C)S/C2=N/N=C/c2ccco2)cc1 (centres undefined) | 13.3% | 
